# Measurements reported in publication PMC12136788.
# Whole data set: some 24,000 sequences, median “enrichment r” near 0.99, cut for the highest 2% near 3.7. Only a sample is shown.
# T1: UNK ZnF1-3 (human, UniProt Q9C0B0 31-174)
# T1 sequence: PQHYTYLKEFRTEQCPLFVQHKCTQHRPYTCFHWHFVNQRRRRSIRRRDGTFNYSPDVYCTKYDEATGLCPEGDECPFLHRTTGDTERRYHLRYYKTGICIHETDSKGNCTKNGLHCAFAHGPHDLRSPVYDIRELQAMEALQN
# B1: chr18:56819859:56819860:+_ENSG00000166562_ENST00000588875|hu_mus|hu_hu_hu_mus_True|88_88 (ssRNA)
# RNA: GGGAGUUCUACAGUCCGACGAUCAACCUUGAUUACUCUGUGAACUAUUGGAAUGUCUCUUCCUUCAACCUUAAAAACAACUAUUUCACCAGCUCUGAUGGGGUCCUCCCGGAAAUUCGUGAGGAACAGCAGAUCUCCUCUGUGCAACAGAGGAUUGAGCAUCA
# B2: chr5:145543945:145543946:-_ENSG00000133706_ENST00000545646|hu_hu|hu_hu_hu_mus_True|38_58 (ssRNA)
# RNA: GGGAGUUCUACAGUCCGACGAUCCUGAACGGCCAGUGGUGGGAAAUAAUCAAGCCAGUGCUCUGCUUCAGAAAACUUUACUAUCUCGUCAUCAGAGAGGCCAAGGGAUUUCAUAAUGUCCCACUGGUACUUAGAAGAUCCUGCCAACAGAGGAUUGAGCAUCA
# B3: chr12:73313434:73313435:-_ENSMUSG00000021087_ENSMUST00000021497|mus_mus|motif|central (ssRNA)
# RNA: GGGAGUUCUACAGUCCGACGAUCCAUAUAUCCUAAGAGUACAGGAAGAGCCUCAAAACACCUGUCUCAAAGUUUGCCUCGGAGAUUAUGGUACCAGGAAAGGGAAACAAUCAAUUUGCAGUAACGAGGAAGGAGAGAGCUGUUCAACAGAGGAUUGAGCAUCA
# B4: 87970796_87970916_7552_CDS_ENSG00000188994_ENST00000369577|human|control|control (ssRNA)
# RNA: GGGAGUUCUACAGUCCGACGAUCUUCUGACUGGCAGAGGUUAUCUUCCUGAAAAUCAUUACUUACAUUUGAAGAAGUAUUAGCUUGGGUCUCUACACUUGUGCUAUCUUCAUUUAUUAAUUUUGUAAUAAACAAUUCUGUUAGCAACAGAGGAUUGAGCAUCA
# B5: chr15:93570553:93570554:+_ENSG00000173575_ENST00000394196|hu_hu|motif|central (ssRNA)
# RNA: GGGAGUUCUACAGUCCGACGAUCUCUAAGGCCAUAGUGUAUCAUGUCAACCCUUGUUCACGUGCAGGUUUUAGGUGAUGCGGACUCCCUCUUUCUCAACCUGUUAUUUCUACCAACAAUGAAAUCUUUCAAAGCCAGACUCCACAACAGAGGAUUGAGCAUCA
# B6: 135292008_135298915_3170_CDS_ENSG00000155561_ENST00000285968|human|control|control (ssRNA)
# RNA: GGGAGUUCUACAGUCCGACGAUCAUAUAUGACCUGGUAACAUAGCUCAGCCAGCUGAGGAGAUUCUCGCACCGCCACUGGGCCUGUUCUCCCUUCCGUUCCUUUCUCCAAGAUGUUUAGAAUGGCGUGAAGGCAUGUCCGAGGCAACAGAGGAUUGAGCAUCA
# B7: chr1:66463027:66463028:+_ENSMUSG00000015222_ENSMUST00000114013|mus_hu|motif|central (ssRNA)
# RNA: GGGAGUUCUACAGUCCGACGAUCUUUUCUUUCAGGAGUGGAAAUUCUGCCUCUCCCGGUUUUAAAAGGCUUUUCUUUUCGGUGUUUCUCAAGAGAUGAUCUCCGAGCUUCCUUUUCAGCUUUCUCCUCUUUAGGAAUAGUUUCCAACAGAGGAUUGAGCAUCA
# B8: 18138343_18138463_2469_3pUTR_ENSMUSG00000026740_ENSMUST00000166495|mouse|control|control (ssRNA)
# RNA: GGGAGUUCUACAGUCCGACGAUCUUAGAUCCAUGUAUUCAUGUGCAUGUGUCUAUGUGGGCUCGGAUGUGUGUGCUGUACCACAAUAUGAAUGCAGAGGUCAGAGGACAGCUCCUGUGAACAUGUGCUUGCUGGAGAGUGAGUCAACAGAGGAUUGAGCAUCA
# B9: chr17:88379672:88379673:+_ENSMUSG00000005370_ENSMUST00000005503|mus_mus|motif|central (ssRNA)
# RNA: GGGAGUUCUACAGUCCGACGAUCUCCCUUUUGGGCUUCCUUUGACUUUGAACCUGUAUAUGGCUUUAACAUCCUUUUGCGGACCCAGCCCCUUGUUGGGCUGUCAUCAAAGAACUGUACAUGAACACGGACAGAUUUCCCUUUCAACAGAGGAUUGAGCAUCA
# B10: chr2:48026839:48026840:+_ENSG00000116062_ENST00000540021|hu_hu|hu_hu_hu_mus_False|48_78 (ssRNA)
# RNA: GGGAGUUCUACAGUCCGACGAUCAUAGUGAGCCACUAGCGUCCUAAAUCUGGAACAAUGGCGAUCAUCCGAAAACUGGCCGAUGAAAAACUUUCCCAGUGAAGUGUCCACAAAGCAAACACCAUACACACGAGUGUGACCAGACAACAGAGGAUUGAGCAUCA
# B11: chr1:55207850:55207851:+_ENSMUSG00000025979_ENSMUST00000162364|mus_hu|FALSE|FALSE (ssRNA)
# RNA: GGGAGUUCUACAGUCCGACGAUCCCGAUGAUGAAAAUAAGCAUGUGAAAAUAUUCUGUAAAUCCUACGGCAUACUGAUCCUAGUUUCGCUACAGAUGAUUCCUUUAUGCUAACCCUGCUGGGAAAAUAUUUAUUGCUAUUCAGCAACAGAGGAUUGAGCAUCA
# B12: chr1:213302989:213302990:+_ENSG00000136643_ENST00000366960|hu_hu|motif|central (ssRNA)
# RNA: GGGAGUUCUACAGUCCGACGAUCAGAAGCAACAGCCCCUAGUGCUGAAGAAUCCGAAGAAAGAUUGAGACCAAAAGUUCGGAUGGGAGAAUUUUGAUUGGAAGCCAUUCCAUCAUCUAACUCAGCAAGAGAAUCCACAUCAACCAACAGAGGAUUGAGCAUCA
# B13: chr1:163117127:163117128:-_ENSG00000143248_ENST00000313961|hu_mus|hu_hu_hu_mus_False|78_98 (ssRNA)
# RNA: GGGAGUUCUACAGUCCGACGAUCUGCUACAAAGGAUGGAGGAAAUAUCACAGGGCAUGAUUUCAUAGCCUGACCAGAUGACUACUUGAUUAGCUCCUUAUAAAAUUCAGAGCGCACAAAGCGGGGCAGAGAAUCCUUCUCCAUCAACAGAGGAUUGAGCAUCA
# B14: chr3:131220538:131220539:-_ENSG00000114686_ENST00000264995|hu_mus|motif|central (ssRNA)
# RNA: GGGAGUUCUACAGUCCGACGAUCUUCUUCAGAAAGAUGUUCAUCCCACCAAGUACUACUCUUGCUGUGGAGAUUUCGGACAAAGAACAAGAUAUUCUUUCUUCUCUCUAAGCCGGGGUCAGCACCUAGGCCUCUGGCGCCACACAACAGAGGAUUGAGCAUCA
# B15: chr6:82862619:82862620:-_ENSMUSG00000000627_ENSMUST00000000641|mus_mus|FALSE|FALSE (ssRNA)
# RNA: GGGAGUUCUACAGUCCGACGAUCAACCUGCUUGUAAUUUCCUACACACUUUUCUGGGUUCCUUUUGUCAUCCCUCAAUAGCUAGAAUGUUGUGAAGUUCAUUUUAAAUGGAAGCCAAGGAAAGAGGGCUCAGCCUCCACUCCACAACAGAGGAUUGAGCAUCA
# B16: chr4:107545374:107545375:+_ENSMUSG00000028613_ENSMUST00000106731|mus_mus|FALSE|FALSE (ssRNA)
# RNA: GGGAGUUCUACAGUCCGACGAUCGUUGAUGGAUAGCCACAAAGCAUAAUUUUAUUUACAAAAAAAUCAAGCCCCUCAAACCUAAAAAAGCUCUCAACUCAAACAUCCUCUGUAAAUACUGUAUUCAAAUGAUGAGUGAAGUUUCAACAGAGGAUUGAGCAUCA
# B17: chr1:174973770:174973771:+_ENSG00000116161_ENST00000406752|hu_mus|FALSE|FALSE (ssRNA)
# RNA: GGGAGUUCUACAGUCCGACGAUCGAGUUCCGUCUCAAUCUUGGACUUUUCACUUGUAAGAGUAUCACGUAGUCUUUUCCUAGUGGACUUUUCCAGCAAUACUUUGACCUCUUCUAGGUCUUUCUGCAACUCUUCCAAAACGGACAACAGAGGAUUGAGCAUCA
# B18: chr22:19452774:19452775:-_ENSG00000070010_ENST00000399523|hu_hu|hu_hu_hu_mus_False|1_68 (ssRNA)
# RNA: GGGAGUUCUACAGUCCGACGAUCCUUCUCAUUGUAGUUGAUAGCAAUCACAUCUCCAGUCGUCAGACAGGCAAAGUUUCUCAAUGCAUUUUCUAAUACCGCUUUAGGGUUGGUAAUAUCCAGGAAGUCUGGGCUCUGAGGUUGCAACAGAGGAUUGAGCAUCA
# B19: 64993253_64993373_409_3pUTR_ENSMUSG00000029920_ENSMUST00000031984|mouse|control|control (ssRNA)
# RNA: GGGAGUUCUACAGUCCGACGAUCCUUCAGCACUAAGAGAAAUUGGUGACGAAGGACGGGCCUGGGAGGGCUGAGGGGCUGCUUCGGGUGCUUCCUCAAUCUUACUCCUUUUCUCAAAGCGAAAACGGUCCAAGUUGAAAAGAUCAACAGAGGAUUGAGCAUCA
# B20: chr2:160855017:160855018:-_ENSMUSG00000057133_ENSMUST00000039782|mus_hu|FALSE|FALSE (ssRNA)
# RNA: GGGAGUUCUACAGUCCGACGAUCAUCCUUUUCGAGCUCUUCCAUUGUGGCCCAUUUACAAUGUAAGUAGGAAAAAUUUCUAUACUUAACGUAGAACAGCUCCAAGUCGAACGGAGGUUCUCCUGGGUGAACCUCCUGGACAGUCAACAGAGGAUUGAGCAUCA
# B21: chr14:63761926:63761927:+_ENSMUSG00000021939_ENSMUST00000006235|mus_mus|FALSE|FALSE (ssRNA)
# RNA: GGGAGUUCUACAGUCCGACGAUCCUGCCAAUGUCAAGCAGAGGGAGAAUUGGUUUAUUGGCACAGACAUUCCUUGUUAAACUACAGGGUUAAGUGGUAACUACAACAAAAAGCAAGUUUUUUUUUCCAGACUAGUUUCAUUGUCAACAGAGGAUUGAGCAUCA
# B22: chr1:23381596:23381597:+_ENSG00000004487_ENST00000356634|hu_hu|motif|central (ssRNA)
# RNA: GGGAGUUCUACAGUCCGACGAUCAGUUGGUAGGGGUUUUAUCCUCUUAUAGAUGCCGAAGUUGAUAAGACCAUGACGCUCGGAAUAACUGUGAACUCGGUGGACAAGCACAGUAUCACUGUUAUAAGGUGCUUCUAAUUGUUGCAACAGAGGAUUGAGCAUCA
# Molecular target: T1, UNK ZnF1-3
# Assay: nsRBNS (natural sequence RNA bind-n-seq); RBNS binding buffer (assumed for nsRBNS): 25 mM Tris pH 7.5, 150 mM KCl, 3 mM MgCl2, 0.01% Triton X-100, 500 ug/ml BSA, 20 U/ml SUPERase-In, 4 C; UNK is unkempt and MSI1 is Musashi-1; names of the RNAs are library labels; protein concentration not given here; high values mean tight binding
row,Binder,binding signal
1,B1,0.697 enrichment R
2,B2,1.07 enrichment R
3,B3,2.3 enrichment R
4,B4,0.862 enrichment R
5,B5,0.941 enrichment R
6,B6,1.11 enrichment R
7,B7,0.426 enrichment R
8,B8,1.27 enrichment R
9,B9,0.538 enrichment R
10,B10,1.26 enrichment R
11,B11,1.13 enrichment R
12,B12,2.3 enrichment R
13,B13,1.46 enrichment R
14,B14,0.785 enrichment R
15,B15,0.841 enrichment R
16,B16,1.47 enrichment R
17,B17,0.405 enrichment R
18,B18,1.02 enrichment R
19,B19,1.21 enrichment R
20,B20,0.672 enrichment R
21,B21,1.12 enrichment R
22,B22,0.878 enrichment R
